Reference: PubChem BioAssay AID1159580 (chemical genetic matrix, 2015)
Among all 5,500 compounds or so, about 2,000 (36%) were called active. Inconclusive results (about 18%) are left out. No stated cut-off is given here; in the data, active means normalized growth mostly below about 0.91 (no sharp cut-off); inconclusive means no clear call, values can overlap the other calls; inactive means mostly above about 0.92. This is one part of the list.

Test: chemical genetic growth profiling, strain panel (AID 1159580);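 further: tested at 20 µM; growth read once vehicle control cultures reached saturation at 30 °C; 1 = growth at the plate median or of vehicle wells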
Details: growth OD

Measured: normalized growth

CCCN(CCC)S(=O)(=O)c1ccc(C(=O)O)cc1
inactive: S. cerevisiae deletion strains, locus YJR075W, strain HOC1, stronger effect = lower value 1 | S. cerevisiae deletion strains, locus YKL009W, strain mrt4, stronger effect = lower value 0.998 | S. cerevisiae deletion strains, locus YKL068W, stronger effect = lower value 0.998 | S. cerevisiae deletion strains, locus YKL085W, strain MDH1 (second series), stronger effect = lower value 1 | S. cerevisiae deletion strains, locus YKL085W, strain MDH1, stronger effect = lower value 1 | S. cerevisiae deletion strains, locus YKL160W, strain elf1, stronger effect = lower value 0.971 | S. cerevisiae deletion strains, locus YKL190W, strain CNB1, stronger effect = lower value 0.983 | S. cerevisiae deletion strains, locus YKR001C, strain vps1, stronger effect = lower value 1.02 | S. cerevisiae deletion strains, locus YKR026C, strain gcn3, stronger effect = lower value 0.988 | S. cerevisiae deletion strains, locus YKR091W, strain srl3, stronger effect = lower value 0.993 | S. cerevisiae deletion strains, locus YLL001W, strain dnm1, stronger effect = lower value 0.952 | S. cerevisiae deletion strains, locus YLL026W, stronger effect = lower value 0.984 | S. cerevisiae deletion strains, locus YLL041C, strain sdh2, stronger effect = lower value 0.992 | S. cerevisiae deletion strains, locus YLR027C, strain aat2, stronger effect = lower value 0.973 | S. cerevisiae deletion strains, locus YLR039C, strain RIC1, stronger effect = lower value 1.02 | S. cerevisiae deletion strains, locus YLR058C, strain SHM2, stronger effect = lower value 1 | S. cerevisiae deletion strains, locus YLR102C, strain apc9, stronger effect = lower value 1 | S. cerevisiae deletion strains, locus YLR113W, strain HOG1, stronger effect = lower value 0.976 | S. cerevisiae deletion strains, locus YLR221C, strain rsa3, stronger effect = lower value 0.995 | S. cerevisiae deletion strains, locus YLR258W, strain gsy2, stronger effect = lower value 0.992 | S. cerevisiae deletion strains, locus YLR262C, strain YPT6 (second series), stronger effect = lower value 0.971 | S. cerevisiae deletion strains, locus YLR262C, strain YPT6, stronger effect = lower value 1.01 | S. cerevisiae deletion strains, locus YLR268W, strain sec22, stronger effect = lower value 1.03 | S. cerevisiae deletion strains, locus YLR320W, strain mms22, stronger effect = lower value 0.99 | S. cerevisiae deletion strains, locus YLR330W, strain CHS5, stronger effect = lower value 0.994 | S. cerevisiae deletion strains, locus YLR342W, strain FKS1 (second series), stronger effect = lower value 0.984 | S. cerevisiae deletion strains, locus YLR342W, strain FKS1, stronger effect = lower value 0.961 | S. cerevisiae deletion strains, locus YLR357W, strain rsc2, stronger effect = lower value 0.951 | S. cerevisiae deletion strains, locus YLR370C, strain arc18, stronger effect = lower value 0.974 | S. cerevisiae deletion strains, locus YLR371W, strain rom2, stronger effect = lower value 1.01 | S. cerevisiae deletion strains, locus YLR384C, strain iki3, stronger effect = lower value 0.983 | S. cerevisiae deletion strains, locus YLR418C, strain cdc73, stronger effect = lower value 1.03 | S. cerevisiae deletion strains, locus YML016C, strain PPZ1, stronger effect = lower value 1 | S. cerevisiae deletion strains, locus YML032C, strain rad52, stronger effect = lower value 1.02 | S. cerevisiae deletion strains, locus YML120C, strain ndi1, stronger effect = lower value 0.993 | S. cerevisiae deletion strains, locus YML124C, strain tub3, stronger effect = lower value 1.01 | S. cerevisiae deletion strains, locus YMR058W, strain fet3, stronger effect = lower value 0.991 | S. cerevisiae deletion strains, locus YMR078C, strain ctf18, stronger effect = lower value 1.03 | S. cerevisiae deletion strains, locus YMR125W, strain sto1, stronger effect = lower value 0.983 | S. cerevisiae deletion strains, locus YMR129W, stronger effect = lower value 0.991 | S. cerevisiae deletion strains, locus YMR205C, strain PFK2, stronger effect = lower value 0.984 | S. cerevisiae deletion strains, locus YMR223W, strain ubp8, stronger effect = lower value 0.992 | S. cerevisiae deletion strains, locus YMR231W, strain pep5, stronger effect = lower value 0.986 | S. cerevisiae deletion strains, locus YMR263W, strain SAP30, stronger effect = lower value 1 | S. cerevisiae deletion strains, locus YMR307W, strain GAS1, stronger effect = lower value 1 | S. cerevisiae deletion strains, locus YNL067W, strain RPL9B, stronger effect = lower value 1.01 | S. cerevisiae deletion strains, locus YNL071W, strain lat1, stronger effect = lower value 0.999 | S. cerevisiae deletion strains, locus YNL128W, strain TEP1, stronger effect = lower value 1.01 | S. cerevisiae deletion strains, locus YNL153C, strain GIM3, stronger effect = lower value 1.01 | S. cerevisiae deletion strains, locus YNL183C, strain NPR1, stronger effect = lower value 0.97 | S. cerevisiae deletion strains, locus YNL209W, strain ssb2, stronger effect = lower value 1.01 | S. cerevisiae deletion strains, locus YNL233W, strain BNI4, stronger effect = lower value 0.999 | S. cerevisiae deletion strains, locus YNL248C, strain rpa49, stronger effect = lower value 0.989 | S. cerevisiae deletion strains, locus YNL250W, strain rad50, stronger effect = lower value 1.01 | S. cerevisiae deletion strains, locus YNL271C, strain bni1, stronger effect = lower value 1.01 | S. cerevisiae deletion strains, locus YNL298W, strain CLA4, stronger effect = lower value 1.01 | S. cerevisiae deletion strains, locus YNL307C, strain MCK1, stronger effect = lower value 1.01 | S. cerevisiae deletion strains, locus YNL322C, strain KRE1 (second series), stronger effect = lower value 0.99 | S. cerevisiae deletion strains, locus YNL322C, strain KRE1, stronger effect = lower value 0.997 | S. cerevisiae deletion strains, locus YNR049C, strain mso1, stronger effect = lower value 0.984 | S. cerevisiae deletion strains, locus YNR052C, strain pop2, stronger effect = lower value 1.02 | S. cerevisiae deletion strains, locus YOL006C, strain TOP1, stronger effect = lower value 1.05 | S. cerevisiae deletion strains, locus YOL012C, strain htz1 0.687 | S. cerevisiae deletion strains, locus YOL147C, strain pex11, stronger effect = lower value 1 | S. cerevisiae deletion strains, locus YOR001W, strain rrp6, stronger effect = lower value 0.98 | S. cerevisiae deletion strains, locus YOR061W, strain CKA2, stronger effect = lower value 1 | S. cerevisiae deletion strains, locus YOR069W, strain VPS5, stronger effect = lower value 0.995 | S. cerevisiae deletion strains, locus YOR070C, strain gyp1, stronger effect = lower value 1 | S. cerevisiae deletion strains, locus YOR080W, strain dia2, stronger effect = lower value 0.982 | S. cerevisiae deletion strains, locus YOR083W, strain WHI5, stronger effect = lower value 0.953 | S. cerevisiae deletion strains, locus YOR106W, strain vam3, stronger effect = lower value 0.971 | S. cerevisiae deletion strains, locus YOR136W, strain idh2, stronger effect = lower value 1.02 | S. cerevisiae deletion strains, locus YOR144C, strain elg1, stronger effect = lower value 1.01 | S. cerevisiae deletion strains, locus YOR184W, strain ser1, stronger effect = lower value 1.04 | S. cerevisiae deletion strains, locus YOR231W, strain MKK1, stronger effect = lower value 0.976 | S. cerevisiae deletion strains, locus YOR265W, strain rbl2, stronger effect = lower value 0.992 | S. cerevisiae deletion strains, locus YOR270C, strain vph1, stronger effect = lower value 1 | S. cerevisiae deletion strains, locus YOR290C, strain snf2, stronger effect = lower value 1.01 | S. cerevisiae deletion strains, locus YOR316C, strain cot1, stronger effect = lower value 1.01 | S. cerevisiae deletion strains, locus YPL051W, strain arl3, stronger effect = lower value 0.984 | S. cerevisiae deletion strains, locus YPL055C, strain LGE1, stronger effect = lower value 0.976 | S. cerevisiae deletion strains, locus YPL078C, strain atp4, stronger effect = lower value 0.953 | S. cerevisiae deletion strains, locus YPL106C, strain sse1, stronger effect = lower value 1.01 | S. cerevisiae deletion strains, locus YPL240C, strain hsp82, stronger effect = lower value 0.977 | S. cerevisiae deletion strains, locus YPL241C, strain CIN2, stronger effect = lower value 0.991 | S. cerevisiae deletion strains, locus YPL256C, strain CLN2, stronger effect = lower value 1.04 | S. cerevisiae deletion strains, locus YPR119W, strain clb2, stronger effect = lower value 1.01 | S. cerevisiae deletion strains, locus YPR141C, strain kar3, stronger effect = lower value 1 | S. cerevisiae deletion strains, locus YPR163C, strain tif3, stronger effect = lower value 1.01 | S. cerevisiae deletion strains, locus YPR167C, strain met16, stronger effect = lower value 1.01 | S. cerevisiae deletion strains, strain wtn01, stronger effect = lower value 1.01 | S. cerevisiae strains, strain wild type, stronger effect = lower value 0.99
